The full list was thinned out, with hits kept by preference.
CBX7 inh = CBX7 chromodomain binding inhibitors, primary screen, biochemical, AlphaScreen; AID 1224903, 2016; 66,000 compounds, 1.1% hits; normalised signal (fraction of DMSO) (test concentration not listed); AlphaScreen His6-CBX7 / biotin-H3K27me3 peptide binding; stronger effect = lower value; Chromobox protein homolog 7 (Homo sapiens), O95931; in the data active = normalised signal below about 0.5
Target sequence (O95931 whole entry, looked up): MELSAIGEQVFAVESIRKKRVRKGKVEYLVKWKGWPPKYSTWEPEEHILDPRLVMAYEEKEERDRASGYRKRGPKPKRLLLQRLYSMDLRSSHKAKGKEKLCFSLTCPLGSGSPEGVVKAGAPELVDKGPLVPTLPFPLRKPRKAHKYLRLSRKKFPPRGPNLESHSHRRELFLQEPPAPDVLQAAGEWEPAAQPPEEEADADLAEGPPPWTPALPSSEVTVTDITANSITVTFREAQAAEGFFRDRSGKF
Of the large screens only hits and unclear results are named; the others gave an inactive call.

COc1ccc(-n2ccnc2SCC(=O)Nc2ccc(C)c(Cl)c2)cc1	CBX7 inh 0.47
CC(=O)Nc1nc(C)c(-c2csc(Nc3cccc(C)c3)n2)s1	none
COC(=O)c1c[nH]n2c(NC3CCCC3)c(-c3cccc(C)c3)nc12	none
COCc1nnc(NC(=O)c2ccc(S(=O)(=O)N(CCC#N)CCC#N)cc2)o1	CBX7 inh 0.063
CC(C)n1cnc2cc(NCc3ccc(Br)cc3)ccc21	CBX7 inh 0.38
CCOc1ccc(-c2cc(CCCC(=O)Nc3cc(C)cc(C)c3)no2)cc1	none
CCCCCCCNC(=O)c1cc(=O)[nH]c2ccc(S(=O)(=O)N3CCCCC3C)cc12 (stereo unspecified)	none
CCCN1CCCc2cc(CN(CCCN3CCOCC3)C(=O)Nc3ccccc3)ccc21	none
Fc1ccccc1CSc1nc2ccncc2n1Cc1cccc(Cl)c1	none
COc1ccc(OC)c(NC(=O)CSc2nccn2-c2ccc(F)cc2)c1	CBX7 inh 0.48
CCCCN(CCCC)S(=O)(=O)c1ccc(C(=O)Nc2nnc(C3CC3)o2)cc1	CBX7 inh 0.045
Cc1nn(Cc2ccc(Cl)c(Cl)c2)c(C)c1NC(=O)c1cc(-c2ccc(F)cc2)on1	none
COc1cccc(-n2ccnc2SCC(=O)Nc2cc(OC)ccc2OC)c1	none
COc1ccc(OC)c(NC(=O)c2c(NCc3cccnc3)sc3c2CCC(C)C3)c1 (stereo unspecified)	none
CC(=O)c1nn(-c2cccc(Cl)c2)cc1C(=O)c1cccs1	none
CCOC(=O)c1cccc(NC(=O)c2ccc(OC)cc2)c1	none
O=C(CCCN1C(=O)c2cccnc2C1=O)Nc1ccccc1F	none
Cc1ccc2nc(-c3ccncc3)c(NC3CCCC3)n2c1	none
CC1CCCCC1NC(=O)C1=CCN(S(=O)(=O)c2ccc(Br)cc2)CC1 (stereo unspecified)	none
COc1ccc(NC(=O)CN2C(=O)c3ccccc3S2(=O)=O)cc1	none
COc1ccc(-n2ccnc2SCC(=O)Nc2ccccc2OC)cc1	none
Cn1c(C(=O)N2CCC(C(=O)NCCc3c[nH]c4ccccc34)CC2)cc2sccc21	none
c1ccc2[nH]c(-c3c[nH]c4ccccc34)nc2c1	none
O=C(Nc1nc(-c2ccccn2)cs1)c1ccc(Oc2ccccc2)cc1	CBX7 inh 0.12
Cc1cccc(Nc2nc(-c3sc(N)nc3C)cs2)c1	CBX7 inh 0.48
CCOc1ccc(N2C(=O)CC(NCc3ccc(Cl)cc3)C2=O)cc1 (stereo unspecified)	none
Cc1ccc(Nc2c(-c3ccccn3)nc3ccc(C)cn23)cc1	CBX7 inh 0.0836
CCN(CCCNC(=O)Cc1ccc(NC2=NC3CS(=O)(=O)CC3S2)cc1)c1ccccc1 (stereo unspecified)	none
O=C(Nc1nc(-c2ccncc2)cs1)c1cccc(Oc2ccccc2)c1	none
CCOc1ccc(-c2nnc(Nc3ccc(C(=O)N(CC)CC)cc3)c3ccccc23)cc1	none
Cc1ccc(NC(=O)CSc2nccn2-c2ccc(F)cc2)cc1Cl	none
Cc1ccc(C)c(-c2csc(Nc3ccc(S(=O)(=O)Nc4cc(C)on4)cc3)n2)c1	none
Cc1ccc(S(=O)(=O)C2(C(=O)Nc3cccc(Cl)c3C)CC2)cc1	none
COc1cccc(-c2nc(SCC(=O)NC3CCCC3)c(-c3ccc(C)cc3)[nH]2)c1	none
O=C(O)CCC(=O)N1CCc2cc(S(=O)(=O)Nc3ccc(Cl)cc3)ccc21	none
Oc1ccc(-c2nc(-c3ccccc3)c(-c3ccc(F)cc3)[nH]2)cc1O	none
CC1CCc2cc(F)ccc2N1C(=O)CCCN1C(=O)c2cccnc2C1=O (stereo unspecified)	CBX7 inh 0.47
O=C(NCCCn1ccnc1)C(O)(c1ccccc1)c1ccccc1	none
Cc1ccn2c(NC(=O)C3CCCCC3)c(-c3ccc(F)cc3)nc2c1	none
Cc1ccc(C(=O)Nc2ccc(-c3nc4cc(C(C)C)ccc4o3)cc2)cc1Cl	none
COC(=O)c1ccc(NC(=O)COc2ccccc2C(C)(C)C)cc1	none
COc1ccc(NC(=O)CSc2nccn2-c2ccc(Cl)cc2)c(OC)c1	CBX7 inh 0.49
COc1ccc(-c2cc(C(=O)NCCc3ccc(OC)c(OC)c3)no2)cc1	none
CCCCOc1cccc(-c2nc3c(C(=O)OC)c[nH]n3c2NC2CCCCCC2)c1	CBX7 inh 0.46
Cc1ccc(C)c(CN2C(=O)c3ccccc3S(=O)(=O)c3ccc(C(=O)NCCN(C)C)cc32)c1	none
Cc1ccc(OCc2nc(-c3ccc(OCC(N)=O)cc3)no2)cc1C	none
O=C(CN1CC(c2ccccc2)CC1=O)Nc1ccc(Cl)c(C(F)(F)F)c1 (stereo unspecified)	none
Fc1ccc(-c2nnc3sc(CN4CCCCC4)cn23)cc1	none
CCCNC(=O)CSCc1nc(-c2ccc(OCC)cc2)oc1C	none
COc1cccc(-c2nc(CS(=O)(=O)CC(=O)N3CCCCCC3)c(C)o2)c1	none
CC(C)(C)OC(=O)N1CCC(c2c(C(=O)Nc3ccc(Br)cc3F)cnn2-c2ccccc2)CC1	none
CCc1ccccc1NC(=O)c1c(C)nn(-c2ccccc2)c1Cl	none
COc1cc(-c2nc(-c3ccc(C)c(C)c3)c(-c3ccc(C)c(C)c3)[nH]2)cc(OC)c1O	CBX7 inh 0.49

Screening data (PubChem)
